PubChem BioAssay AID1309 (The Scripps Research Institute Molecular Screening Center, 2008)
The campaign covered roughly 1,200 compounds. About 130 (11%) were called active. Rule as the data show it: active = activation above about 120%; inactive = the rest. A selection follows.

Experiment: NF-kB reporter activators in human cells, counter-screen for STAT3 activator project (AID 1309);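 also: reporter induced by TNF-alpha stimulation; 100% = median of stimulated DMSO wells and 0% = no signal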
Settings: NF-kappaB reporter activation, at 5.7 µM, hits give high values

| Compound | activation (% of control) |
| --- | --- |
| Oc1c(C=Nc2cccc3nsnc23)ccc2ccccc12 | 96.6% (inactive) |
| Cc1ccc(S(=O)(=O)Nc2nc3ccccc3nc2N2CCc3ccccc3C2)cc1 | 107% (inactive) |
| C=CCn1c(-c2ccccc2OCC)n[nH]c1=S | 115% (inactive) |
| COc1ccccc1N1CCN(C(=O)c2cc3c(-c4ccc(Cl)cc4)nn(C)c3s2)CC1 | 101% (inactive) |
| COCCCNc1nc2c(-c3cccc(C(F)(F)F)c3)nnn2c2ccccc12 | 109% (inactive) |
| COC(=O)c1[nH]c2ccccc2c1NS(=O)(=O)c1ccc(OC)cc1OC | 104% (inactive) |
| COc1cc(NS(=O)(=O)c2ccc(N/C=C(\C=O)c3nc4cc(Cl)ccc4o3)cc2)nc(OC)n1 | 104% (inactive) |
| Cn1cccc1C(=O)Nc1nccs1 | 111% (inactive) |
| Oc1cccc2ccc(/C=C/c3ccc(Br)s3)nc12 | 122% (active) |
| COc1nc(N=C(N)N)nc2c(C)cccc12 | 109% (inactive) |
| CCOC(=O)CN(C)Cc1c[nH]c2ccccc12 | 105% (inactive) |
| CC(C)CNC(=O)COC(=O)/C=C/c1ccccc1[N+](=O)[O-] | 97.8% (inactive) |
| CSCCC(NC(=O)c1ccco1)C(=O)OCC(=O)Nc1ncc(Cl)c(C)c1Cl (stereo not given) | 97.1% (inactive) |
| COc1cccc(/C=C(/CC(=O)Nc2ccc(N3CCOCC3)cc2)c2nc3ccccc3s2)c1 | 114% (inactive) |
| C/C(=N\c1nc2ccccc2n1C)c1cc(Cl)ccc1O | 99.6% (inactive) |
| Cn1nc(-c2ccc(Cl)cc2)c2cc(C(=O)NCc3ccco3)sc21 | 104% (inactive) |
| CSc1nc2sc3c(c2c(=O)[nH]1)CCc1ccccc1-3 | 108% (inactive) |
| COC(=O)c1[nH]c2ccccc2c1NC(=O)CN1CCCc2ccccc21 | 106% (inactive) |
| c1ccc(-c2cn3c(n2)CCc2ccc4cccnc4c2-3)cc1 | 106% (inactive) |
| CN1C(=O)/C(=C\c2cc(Br)cs2)c2ccccc21 | 120% (inactive) |
| Cc1csc2ncc(C(=O)N(Cc3ccccc3)c3ccccn3)c(=O)n12 | 103% (inactive) |
| Oc1cccc(C2c3[nH]c4ccccc4c3CCN2Cc2cnn(-c3ccccc3)c2)c1 (stereo not given) | 105% (inactive) |
| CC(=O)Nc1ccc(NC(=O)COc2ccccc2C(=O)Nc2cccc(Cl)c2Cl)cc1 | 102% (inactive) |
| O=[N+]([O-])c1ccc(N2CCN(S(=O)(=O)c3ccc4ccccc4c3)CC2)cc1NCc1ccco1 | 105% (inactive) |
| O=C(Nc1cc(C(F)(F)F)ccc1Cl)c1cc(C2CC2)on1 | 100% (inactive) |

| Compound | activation (% of control) |
| --- | --- |
| N#Cc1ccccc1NC(=O)COc1c(Br)cc(Br)c2cccnc12 | 107% (inactive) |
| COc1ccccc1C1C2=C(COC2=O)Nc2cc3c(cc21)OCO3 (stereo not given) | 166% (active) |
| C=CCCC(=O)Nc1nc(C)c(-c2csc(Nc3ccc(Cl)cc3)n2)s1 | 107% (inactive) |
| Cc1ccc(NC(=O)c2cc([N+](=O)[O-])ccc2Cl)c(O)c1 | 107% (inactive) |
| O=C(O)CS/C(=C\c1ccc(F)cc1)c1nc2ccccc2s1 | 116% (inactive) |
| CCSc1nnc(-c2cc3c(s2)-c2ccccc2CC3)o1 | 118% (inactive) |
| Cc1cccc(C(=O)N2CCc3c([nH]c4ccccc34)C2CC(C)C)n1 (stereo not given) | 110% (inactive) |
| Cc1cccc(N(CC(=O)N=Nc2c(O)[nH]c3ccccc23)S(C)(=O)=O)c1C | 103% (inactive) |
| Cc1cccc(C(=O)Nc2nnc(Cc3c[nH]c4ccccc34)s2)c1 | 101% (inactive) |
| Cc1ccc(/C=N/NC(=O)COc2ccccc2-c2ccccc2)cc1 | 155% (active) |
| COc1cc(OC)cc(C(=O)N[C@H](C(=O)Nc2nc3ccccc3[nH]2)C(C)C)c1 | 138% (active) |
| CCn1c(SCC(=O)N/N=C/C=C/c2ccccc2[N+](=O)[O-])nnc1-c1ccccc1 | 101% (inactive) |
| Cc1ccc(OCc2nnc(SC3CCc4ccccc4C3=O)n2C)cc1 (stereo not given) | 111% (inactive) |
| COc1cccc(NC(=S)C(C#N)=C2N(C)c3ccccc3N2C)c1 | 94.8% (inactive) |
| Cc1ccc(C2=NN(C)c3nc4ccccc4n3C2)cc1 | 112% (inactive) |
| COc1ccc([N+](=O)[O-])cc1C1NN=C(c2cccc3ccccc23)S1 (stereo not given) | 114% (inactive) |
| O=C(O)CSCc1nc2ccccc2s1 | 112% (inactive) |
| COc1ccccc1-c1nnc(SCC(=O)N2CC(C)CC(C)C2)o1 (stereo not given) | 101% (inactive) |
| Cc1nc2ccccc2cc1O | 98% (inactive) |
| COc1ccc(C)cc1NC(=O)c1[nH]c(C)c(C(C)=O)c1C | 99.2% (inactive) |
| CCCCC(=O)Nc1nc(C)c(-c2csc(Nc3ccc(Cl)cc3)n2)s1 | 101% (inactive) |
| O=C(Cc1c[nH]c2ccccc12)OCCOC(=O)Cc1c[nH]c2ccccc12 | 99.2% (inactive) |
| C/C(=N\NC(=O)CNc1cccc2ccccc12)c1ccc(Br)s1 | 103% (inactive) |
| Cc1nc(N=C(N)N)nc2c(C)cccc12 | 110% (inactive) |
| O=C(NCc1ccco1)c1cccn2c(=O)c3c4c(sc3nc12)CCCC4 | 106% (inactive) |

| Compound | activation (% of control) |
| --- | --- |
| NC(=O)CSc1c[nH]c2ccccc12 | 102% (inactive) |
| COc1ccc(NC(=O)ON=C2c3ccccc3-c3ccccc32)cc1 | 108% (inactive) |
| COc1ccc(Cl)cc1NC(=O)c1oc(C)nc1C | 108% (inactive) |
| CSc1nc(N(C)NC(=O)c2cccc(C)c2)c2ccccc2n1 | 159% (active) |
| COc1ccccc1-c1nnc(NC(=O)c2ccc3ncsc3c2)o1 | 127% (active) |
| CN1CCN(c2ccc([N+](=O)[O-])c(Sc3nc4ccccc4[nH]3)c2)CC1 | 102% (inactive) |
| CCNCc1cc2cc(C)ccc2[nH]c1=O | 101% (inactive) |
| O=C(C1CCN(S(=O)(=O)Cc2ccccc2)CC1)N1CCCc2ccccc21 | 108% (inactive) |
| COc1ccc(C2c3[nH]c4ccccc4c3CCN2CCCn2cccn2)cc1C (stereo not given) | 102% (inactive) |
| Cc1ccc(N=Nc2c(C)[nH]n(-c3ccccc3)c2=O)cc1 | 106% (inactive) |
| Cc1ccc(Nc2nc(-c3sc(NC(=O)c4ccccc4)nc3C)cs2)cc1 | 102% (inactive) |
| Fc1ccc2nc(-c3ccccc3)nc(SCc3nnc(-c4ccccc4)o3)c2c1 | 106% (inactive) |
| CCOc1ccc(C2c3[nH]c4ccccc4c3CCN2Cc2cn(CC)nc2C)cc1 (stereo not given) | 111% (inactive) |
| Cc1ccc(-c2cc(C(=O)Nc3nn[nH]n3)c3ccccc3n2)c(C)c1 | 99.3% (inactive) |
| COC(=O)c1[nH]c2cccc(C)c2c1NC(=O)CN1CCCc2ccccc21 | 96.7% (inactive) |
| O=c1[nH]c(CSc2ncc(-c3ccc(F)cc3)n2Cc2ccco2)nc2ccccc12 | 107% (inactive) |
| COc1ccc(/C=N/Nc2ncnc3sc4c(c23)CCCC4)cc1O | 110% (inactive) |
| CCCS(=O)(=O)Nc1c(C(=O)O)[nH]c2ccccc12 | 103% (inactive) |
| CCOC(=O)c1c(-c2cccc(C)c2)csc1NC(=O)c1c(-c2ccccc2)noc1C | 71.3% (inactive) |
| O=C1CCCN1CCCNc1ncnc2c1[nH]c1ccccc12 | 100% (inactive) |
| CCOC(=O)N1CCN(CC(=O)Nc2cc(C)nn2-c2nc3ccccc3s2)CC1 | 106% (inactive) |
| OC(COc1ccc2ccccc2c1)CN1CCOCC1 (stereo not given) | 107% (inactive) |
| COc1ccc(-c2c3c(=O)n(C)c(=O)n(C)c3cn2-c2cccc(OC)c2)cc1 | 103% (inactive) |
| CCOC(=O)C1CCN(c2ncnc3c2oc2ccc(Br)cc23)CC1 | 102% (inactive) |
| N#Cc1c(C(F)(F)F)cc(-c2ccc(Cl)cc2)nc1SCC(=O)O | 107% (inactive) |
